# Measured values published in the supplement of paper PMC8728848.
# This excerpt belongs to a sample that is enriched for the strongest signals.
# Key:
# Assay in all cases: glycan array binding signal (z-score within array); higher = stronger binding
# Conditions in all cases: glycan notation: IUPAC condensed, linker removed
# [1] = target: Fuc(a1-2)Gal(b1-3)GlcNAc(b1-3)[Gal(b1-4)GlcNAc(b1-6)]Gal(b1-4)Glc
# Procedure, shortened: (§1)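 The binding signal is a Z-score computed within each array. Data were drawn from 3228 arrays in the Consortium for Functional Glycomics database, restricted to those with a known protein sequence. Scores were averaged over arrays of the same protein sequence at different concentrations or buffers, and over linkers, and negative values can be taken as non-binding.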
# [2] = target: Fuc(a1-2)Gal(b1-3)[Fuc(a1-4)]GlcNAc(b1-3)[Fuc(a1-3)[Gal(b1-4)]GlcNAc(b1-6)]Gal(b1-4)Glc
# Procedure, shortened: as §1
# [3] = target: Fuc(a1-2)Gal(b1-4)GlcNAc(b1-2)Man(a1-3)[Fuc(a1-2)Gal(b1-4)GlcNAc(b1-2)Man(a1-6)]Man(b1-4)GlcNAc(b1-4)GlcNAc
# Procedure, shortened: as §1
# [4] = target: Fuc(a1-2)Gal(b1-4)GlcNAc(b1-2)[Fuc(a1-2)Gal(b1-4)GlcNAc(b1-4)]Man(a1-3)[Fuc(a1-2)Gal(b1-4)GlcNAc(b1-2)Man(a1-6)]Man(b1-4)GlcNAc(b1-4)GlcNAc
# Procedure, shortened: as §1
# [5] = target: Fuc(a1-2)[Gal(a1-3)]Gal(b1-3)GlcNAc(b1-2)Man(a1-3)[Fuc(a1-2)[Gal(a1-3)]Gal(b1-3)GlcNAc(b1-2)Man(a1-6)]Man(b1-4)GlcNAc(b1-4)GlcNAc
# Procedure, shortened: as §1
# [6] = target: Fuc(a1-2)[Gal(a1-3)]Gal(b1-3)GlcNAc(b1-2)Man(a1-3)[Fuc(a1-2)[Gal(a1-3)]Gal(b1-3)GlcNAc(b1-2)Man(a1-6)]Man(b1-4)GlcNAc(b1-4)[Fuc(a1-6)]GlcNAc
# Procedure, shortened: as §1
# [7] = target: Fuc(a1-2)[Gal(a1-3)]Gal(b1-4)GlcNAc
# Procedure, shortened: as §1
# [8] = target: Fuc(a1-2)[Gal(a1-4)]Gal(b1-4)GlcNAc
# Procedure, shortened: as §1
# [9] = target: Fuc(a1-2)[GalNAc(a1-3)]Gal(b1-3)GlcNAc
# Procedure, shortened: as §1
# [10] = target: Fuc(a1-2)[GalNAc(a1-3)]Gal(b1-3)GlcNAc(b1-3)GalNAc
# Procedure, shortened: as §1
# [11] = target: Fuc(a1-2)[GalNAc(a1-3)]Gal(b1-4)GlcNAc(b1-3)Gal(b1-4)GlcNAc
# Procedure, shortened: as §1
# [12] = target: Fuc(a1-3)[Gal(b1-4)]GlcNAc(b1-2)Man(a1-3)[Fuc(a1-3)[Gal(b1-4)]GlcNAc(b1-2)Man(a1-6)]Man(b1-4)GlcNAc(b1-4)GlcNAc
# Procedure, shortened: as §1
# [13] = target: Fuc(a1-3)[Gal(b1-4)]GlcNAc(b1-2)Man(a1-3)[Fuc(a1-3)[Gal(b1-4)]GlcNAc(b1-2)Man(a1-6)]Man(b1-4)GlcNAc(b1-4)[Fuc(a1-6)]GlcNAc
# Procedure, shortened: as §1
# [14] = target: Gal(a1-3)Gal(b1-4)[Fuc(a1-3)]GlcNAc
# Procedure, shortened: as §1
# [15] = target: Gal(a1-4)Gal(b1-3)GlcNAc(b1-2)Man(a1-3)[Gal(a1-4)Gal(b1-3)GlcNAc(b1-2)Man(a1-6)]Man(b1-4)GlcNAc(b1-4)GlcNAc
# Procedure, shortened: as §1
# [16] = target: Gal(a1-4)Gal(b1-4)GlcNAc(b1-3)Gal(b1-4)Glc
# Procedure, shortened: as §1
# [17] = target: Gal(b1-2)Gal
# Procedure, shortened: as §1
# [18] = target: Gal(b1-4)GlcNAc(b1-2)Man(a1-3)[Gal(b1-4)GlcNAc(b1-2)][GlcNAc(b1-4)]Man(b1-4)GlcNAc(b1-4)GlcNAc
# Procedure, shortened: as §1
# [19] = target: Gal(b1-4)GlcNAc(b1-3)Gal(b1-4)Glc
# Procedure, shortened: as §1
# [20] = target: Gal(b1-4)GlcNAc(b1-3)Gal(b1-4)[Fuc(a1-3)]GlcNAc(b1-3)Gal(b1-4)[Fuc(a1-3)]GlcNAc
# Procedure, shortened: as §1
# [21] = target: Gal3S(b1-4)Glc
# Procedure, shortened: as §1
# [22] = target: GalNAc(a1-3)GalNAc(b1-3)Gal(a1-4)Gal(b1-4)Glc
# Procedure, shortened: as §1
# [23] = target: GalNAc(b1-3)Gal(a1-6)Gal(b1-4)Glc
# Procedure, shortened: as §1
# [24] = target: GalNAc(b1-6)GalNAc
# Procedure, shortened: as §1
# [25] = target: Glc(a1-4)Glc(a1-4)Glc(a1-4)Glc
# Procedure, shortened: as §1
# [26] = target: GlcNAc(a1-4)Gal(b1-4)GlcNAc(b1-3)Gal(b1-4)GlcNAc
# Procedure, shortened: as §1
# [27] = target: GlcNAc(b1-4)GlcNAc
# Procedure, shortened: as §1
# [28] = target: GlcNAc(b1-4)GlcNAc(b1-4)GlcNAc(b1-4)GlcNAc(b1-4)GlcNAc
# Procedure, shortened: as §1
# [29] = target: Kdn(a2-3)Gal(b1-4)GlcNAc
# Procedure, shortened: as §1
# [30] = target: Kdn(a2-3)Gal(b1-4)[Fuc(a1-3)]GlcNAc
# Procedure, shortened: as §1
# [31] = target: Man(a1-2)Man(a1-3)[Man(a1-2)Man(a1-6)]Man
# Procedure, shortened: as §1
# [32] = target: Man(a1-2)Man(a1-6)[Man(a1-3)]Man(a1-6)[Man(a1-2)Man(a1-2)Man(a1-3)]Man
# Procedure, shortened: as §1
# [33] = target: Man(a1-3)[Man(a1-6)]Man
# Procedure, shortened: as §1
# [34] = target: Man(a1-3)[Man(a1-6)]Man(a1-6)[Man(a1-3)]Man
# Procedure, shortened: as §1
# [35] = target: Neu5Ac(a2-3)Gal
# Procedure, shortened: as §1
# [36] = target: Neu5Ac(a2-3)Gal6S(b1-4)GlcNAc
# Procedure, shortened: as §1
# [37] = target: Neu5Ac(a2-6)GlcNAc(b1-4)GlcNAc
# Procedure, shortened: as §1
# [38] = target: Neu5Ac(a2-8)Neu5Ac(a2-8)Neu5Ac
# Procedure, shortened: as §1
# [39] = target: Neu5Ac(a2-8)Neu5Ac(a2-8)Neu5Ac(a2-3)Gal(b1-4)Glc
# Procedure, shortened: as §1
# [40] = target: Neu5Ac9Ac(a2-3)Gal(b1-3)GlcNAc
# Procedure, shortened: as §1
# [41] = target: Neu5Gc(b2-6)Gal(b1-4)GlcNAc
# Procedure, shortened: as §1
binder,measurement,setting,value
"PGP3 (Chlamydia trachomatis), P0CE18 (protein) MGNSGFYLYNTQNCVFADNIKVGQMTEPLKDQQIILGTTSTPVAAKMTASDGISLTVSNNPSTNASITIGLDAEKAYQLILEKLGDQILGGIADTIVDSTVQDILDKITTDPSLGLLKAFNNFPITNKIQCNGLFTPRNIETLLGGTEIGKFTVTPKSSGSMFLVSADIIASRMEGGVVLALVREGDSKPYAISYGYSSGVPNLCSLRTRIINTGLTPTTYSLRVGGLESGVVWVNALSNGNDILGITNTSNVSFLEVIPQTNA",glycan array binding signal (z-score),[1],0.289
same,glycan array binding signal (z-score),[2],-0.443
same,glycan array binding signal (z-score),[3],-0.053
same,glycan array binding signal (z-score),[4],2.62
same,glycan array binding signal (z-score),[5],5.67
same,glycan array binding signal (z-score),[6],0.251
same,glycan array binding signal (z-score),[7],-1.17
same,glycan array binding signal (z-score),[8],-0.649
same,glycan array binding signal (z-score),[9],0.499
same,glycan array binding signal (z-score),[10],2.46
same,glycan array binding signal (z-score),[11],0.028
same,glycan array binding signal (z-score),[12],2.78
same,glycan array binding signal (z-score),[13],-0.169
same,glycan array binding signal (z-score),[14],-0.404
same,glycan array binding signal (z-score),[15],3.06
same,glycan array binding signal (z-score),[16],-0.099
same,glycan array binding signal (z-score),[17],0.34
same,glycan array binding signal (z-score),[18],1.19
same,glycan array binding signal (z-score),[19],-0.67
same,glycan array binding signal (z-score),[20],0.322
same,glycan array binding signal (z-score),[21],-0.636
same,glycan array binding signal (z-score),[22],1.04
same,glycan array binding signal (z-score),[23],2.89
same,glycan array binding signal (z-score),[24],0.114
same,glycan array binding signal (z-score),[25],0.478
same,glycan array binding signal (z-score),[26],1.53
same,glycan array binding signal (z-score),[27],0.682
same,glycan array binding signal (z-score),[28],1.18
same,glycan array binding signal (z-score),[29],1.53
same,glycan array binding signal (z-score),[30],0.816
same,glycan array binding signal (z-score),[31],0.09
same,glycan array binding signal (z-score),[32],0.585
same,glycan array binding signal (z-score),[33],-0.232
same,glycan array binding signal (z-score),[34],0.157
same,glycan array binding signal (z-score),[35],0.478
same,glycan array binding signal (z-score),[36],2.5
same,glycan array binding signal (z-score),[37],-1.37
same,glycan array binding signal (z-score),[38],1.11
same,glycan array binding signal (z-score),[39],2.79
same,glycan array binding signal (z-score),[40],2.73
same,glycan array binding signal (z-score),[41],-1.1
